The values that follow come from PubChem BioAssay (Tox21).

Values joined by “and” are separate entries in the source; they are usually repeats but may differ in a detail not shown here. Identical values can stand only once. Results filed as inconclusive are left out. The source holds several records for some structures; these can differ, active in one and inactive in another. Active and inactive are the calls of the source. Unless noted, the call rests on the fitted dose curve; in most records, active means well fitted curve in the direction sought with a large enough effect in the repeat runs; inconclusive means weak or mixed curves; inactive means no such curve, though single readings can be large; an effect the other way counts as inactive or inconclusive.

Assay [1] can be described thus: qHTS assay to identify small molecule agonists of the hypoxia (HIF-1) signaling pathway - cell viability counter screen (AID 1224844; calls by dose curve; further: nearly all actives have a fitted effect of over 50% in size; further: potency means the concentration at half of the fitted maximal effect). Put shortly:
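Cytotoxicity was measured in parallel with the HRE-driven beta-lactamase readout: after 17 hrs of compound exposure at 37C, HRE-bla ME-180 cells received CellTiter-Glo and luminescence was recorded 30 min later.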

A short description of assay [2]: qHTS assay to identify small molecule agonists of H2AX (AID 1224845; active means well fitted activation curve with a large enough effect in the signal ratio in the repeat runs, not every such curve was filed as active; the % refers to the signal ratio; further: potency means the concentration at half of the fitted maximal effect). Put shortly: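 Phospho-H2AX Ser139 measured by HTRF (ex 320 nm; em 665 and 620 nm) after 24 hr antibody incubation. Compounds, 15 concentrations, 0.76% DMSO, were applied to CHO-K1 cells for 3hr at 37C before lysis.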
(In qHTS, concentration-response curves come from the screen itself.)

Assay [3] in a line: qHTS assay to identify small molecule agonists of H2AX - cell viability counter screen (AID 1224847; calls by dose curve; further: nearly all actives have a fitted effect of over 30% in size; further: potency means the concentration at half of the fitted maximal effect). Put shortly:
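Quantitative HTS viability measurement: CHO-K1 wild-type cells in serum (10% FBS) medium, short 3 hr drug exposure at 37C with 0.76% DMSO, CellTiter-Glo luminescent detection.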

Assay [4] is described as follows: qHTS assay to identify small molecule agonists of the estrogen related receptor (ERR) signaling pathway from Tox21 library (AID 1224849; calls by dose curve; further: nearly all actives have a fitted effect of over 15% in size). Conditions: ERR reporter cell line, ONE-Glo luciferase, 18 h; at 92.4 µM (top of the series) unless noted. Put shortly: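 Cells carrying the ERR reporter were plated and allowed to settle for 6 h, exposed to library compounds for 18 h at 37 C, then lysed with ONE-Glo and luminescence measured.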

Assay [5] is described as follows: qHTS RealTime-Glo MT Cell Viability Assay in HEK293 cells - 32 hour (AID 1224868). Further: nearly all actives have a fitted effect of over 50% in size. Further: potency means the concentration at half of the fitted maximal effect. Put shortly: (§1)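 Cells + reagent dispensed (600 cells/well, HEK293) → 5 h at 37 C/5% CO2 → 23 nL compound in DMSO pinned → 40 h at 37 C → luminescence read at 0, 8, 16, 24, 32, 40 h.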
Assay [6] in a line: A CellTox Green Cytotoxicity Assay to monitor cytotoxicity in HEK293 cells - 0 hour (AID 1224869). Further: nearly all actives have a fitted effect of over 50% in size. Put shortly:
(§2)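 Cells (HEK293, 600/well) and dye reagent are dispensed together. After 5 h at 37 C, 23 nL compound is pinned in. Plates stay at 37 C for 40 h with fluorescence read at 0h, 8h, 16h, 24h, 32h and 40h.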

The nature of assay [7]: A CellTox Green Cytotoxicity Assay to monitor cytotoxicity in HEK293 cells - 40 hour (AID 1224871). Further: nearly all actives have a fitted effect of over 45% in size. Further: potency means the concentration at half of the fitted maximal effect. Put shortly: as §2
Assay [8] is described as follows: qHTS RealTime-Glo MT Cell Viability Assay in HEK293 cells - 16 hour (AID 1224872). Further: nearly all actives have a fitted effect of over 50% in size. Further: potency means the concentration at half of the fitted maximal effect. Put shortly:
as §1

Assay [9] in a line: qHTS RealTime-Glo MT Cell Viability Assay in HEK293 cells - 40 hour (AID 1224874). Further: nearly all actives have a fitted effect of over 50% in size. Further: potency means the concentration at half of the fitted maximal effect. Conditions: RealTime-Glo luminescence; max response: stronger effect = lower value. Put shortly: (§3)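 Real-time viability in HEK293: signal arises when living cells convert a prosubstrate for NanoLuc in the medium, so luminescence tracks viable cell number. Compound (23 nL, DMSO) added 5 h post-seeding; kinetic reads at 0–40 h, 37 C.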

A short description of assay [10]: A CellTox Green Cytotoxicity Assay to monitor cytotoxicity in HEK293 cells - 24 hour (AID 1224875). Further: nearly all actives have a fitted effect of over 45% in size. Put shortly: as §2
The nature of assay [11]: A CellTox Green Cytotoxicity Assay to monitor cytotoxicity in HepG2 cells - 16 hour (AID 1224876). Further: nearly all actives have a fitted effect of over 45% in size. Put shortly:
(§4)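 Cells and non-lytic dye reagent are dispensed together (600 HepG2 cells/well) and incubated 5 h before DMSO compound transfer. Kinetic fluorescence is then recorded in the same wells during 40 h at 37 C.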

A short description of assay [12]: qHTS RealTime-Glo MT Cell Viability Assay in HEK293 cells - 0 hour (AID 1224880). Further: top concentration of the series differs between compounds; nearly all actives have a fitted effect of over 45% in size. Put shortly:
as §3

Assay [13] can be described thus: qHTS assay to identify small molecule antagonists of the estrogen related receptor (ERR) signaling pathway from Tox21 library (AID 1224848). Further: nearly all actives have a fitted effect of over 50% in size. Further: potency means the concentration at half of the fitted maximal effect. Put shortly:
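ERR cell line, 2,000 cells/well. 6 h settle, then compound (DMSO) added; 18 h at 37 C; ONE-Glo luminescence after 30 min RT.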

A short description of assay [14]: qHTS RealTime-Glo MT Cell Viability Assay in HepG2 cells - 8 hour (AID 1224873). Further: nearly all actives have a fitted effect of over 55% in size. Put shortly:
(§5)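 Real-time viability: cells seeded at 600 per well together with NanoLuc and cell-permeant prosubstrate, compounds added after 5 h incubation. Luminescence tracked at 0, 8, 16, 24, 32 and 40 h of exposure.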

Assay [15] is described as follows: A CellTox Green Cytotoxicity Assay to monitor cytotoxicity in HepG2 cells - 24 hour (AID 1224878). Further: nearly all actives have a fitted effect of over 45% in size. Further: potency means the concentration at half of the fitted maximal effect. Put shortly: as §4
Assay [16] in a line: A CellTox Green Cytotoxicity Assay to monitor cytotoxicity in HepG2 cells - 40 hour (AID 1224879). Further: nearly all actives have a fitted effect of over 40% in size. Further: potency means the concentration at half of the fitted maximal effect. Put shortly:
as §4

The nature of assay [17]: qHTS RealTime-Glo MT Cell Viability Assay in HepG2 cells - 24 hour (AID 1224867). Further: nearly all actives have a fitted effect of over 50% in size. Further: potency means the concentration at half of the fitted maximal effect. Put shortly:
(§6)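 Real-time, nonlytic viability: 600 HepG2 cells/well mixed with NanoLuc enzyme plus prosubstrate; 5 h settle, compound (DMSO) added by pintool; luminescence monitored over 40 h at 37 C.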

A short description of assay [18]: qHTS RealTime-Glo MT Cell Viability Assay in HepG2 cells - 40 hour (AID 1224870). Further: nearly all actives have a fitted effect of over 50% in size. Further: potency means the concentration at half of the fitted maximal effect. Put shortly:
as §5

The nature of assay [19]: qHTS RealTime-Glo MT Cell Viability Assay in HepG2 cells - 32 hour (AID 1224877). Further: nearly all actives have a fitted effect of over 55% in size. Further: potency means the concentration at half of the fitted maximal effect. Put shortly:
as §6
On the % scale 0 is the no-effect control and ±100 the full control effect.

In the case of `COP(=O)(OC)O/C(=C\Cl)c1cc(Cl)c(Cl)cc1Cl`, the Potency entry in assay [1], in [2], in assay [3], in assay [5], in assay [6] and in assay [7] was “inactive” in each case. Also, the Potency entry in [8], in assay [10], in [11] and in assay [12] was “inactive” in each case. Further, the activity change, positive = activation in assay [4] is -68.1% (inactive). Moreover, in [9], the max response is 0.507% (inactive).

`CCOP(=S)(NC(C)C)Oc1ccccc1C(=O)OC(C)C` (centres undefined): the Potency in assay [1] was 6.16 µM (active); in assay [13], 30.6 µM (active); in assay [5] it was 43.6 µM (active); in assay [9], 43.6 µM (active); in [16] it was 38.9 µM (active). Further, the Potency entry in [2], in assay [6], in assay [7], in assay [14], in assay [10] and in [11] was “inactive” each time. In addition, in [15], the Potency result was “inactive”. The activity change, positive = activation in assay [4] was -39.6% (inactive).

In the case of `[O]=[Cr](=[O])([OH])[O][Cr](=[O])(=[O])[OH]`, the Potency in assay [1] was 2.78 µM (active) and 12.3 µM (active); in assay [2] it was 101 µM (active); in assay [3], 90.6 µM (active); in [5] it was 4.41 µM (active) and 4.36 µM (active); in assay [8] it was 7.83 µM (active) and 21.8 µM (active); in assay [9], 3.5 µM (active) and 2.18 µM (active). In addition, in assay [16], the Potency was 9.86 µM (active) and 12.3 µM (active). The Potency result in [6], in assay [7], in assay [14], in assay [10], in assay [11] and in assay [15] was “inactive” each time. In addition, the Potency entry in [12] is “inactive”.

Consider `N#Cc1c2ccccc2cc2ccccc12`, for which the Potency result in [1], in assay [2], in assay [13], in [17], in [5] and in [6] was “inactive” in each case. Moreover, the Potency entry in assay [18], in assay [7], in [8], in assay [14], in [10] and in assay [11] was “inactive” each time. The Potency result in [19], in assay [15] and in assay [12] was “inactive” in each case. Moreover, the activity change, positive = activation in [4] is 3.94% (inactive). In addition, the max response in assay [9] was -9.07% (inactive).

Turning to `COP(=O)(OC)Oc1ccc([N+](=O)[O-])cc1`, the Potency result in [1], in [2], in [3], in assay [17], in assay [5] and in assay [6] was “inactive” throughout. In addition, the Potency entry in assay [18], in assay [7], in assay [8], in [14], in [10] and in [11] was “inactive” each time. Further, the Potency entry in assay [19], in [15], in [16] and in assay [12] was “inactive” in each case. For the same molecule, the Potency in assay [13] was 30.6 µM (active). Besides, the activity change, positive = activation in assay [4] is -54.1% (inactive). Besides, the max response in assay [9] is -20.5% (inactive).

As to `O=C1C[C@@H]2OCC=C3CN4CC[C@]56c7ccccc7N1[C@H]5[C@H]2[C@H]3C[C@H]46`, the Potency result in assay [1], in assay [2], in assay [3], in assay [17], in assay [6] and in [18] was “inactive” each time. For the same molecule, the Potency result in [7], in [14], in assay [10], in assay [11], in assay [19] and in [15] was “inactive” in each case. For the same molecule, the Potency result in assay [16] and in assay [12] was “inactive” each time. In addition, the activity change, positive = activation in assay [4] was -3.01% [at 42.5 µM] (inactive).

In the case of `CCN(CC)C(=S)S`, the Potency was 19.7 µM (active) and 8.66 µM (active) and 9.77 µM (active) in assay [1]; “inactive and 21.9 µM (active)” in [17]; 24.8 µM (active) and 4.87 µM (active) and 11 µM (active) in assay [5]; “inactive and 21.9 µM (active)” in assay [18]; 17.5 µM (active) and 4.34 µM (active) and 9.77 µM (active) in assay [7]; “inactive and 21.9 µM (active)” in assay [19]. The Potency entry in assay [15] is “inactive and 7.72 µM (active) and 21.9 µM (active)”; in assay [16] it was 17.5 µM (active) and 6.13 µM (active) and 19.5 µM (active). The Potency result in [2], in assay [3], in [6], in assay [14], in assay [11] and in assay [12] was “inactive” throughout.
